From ChEMBL document CHEMBL3988442, “University of Dundee, Small-Polar-MMV Screening Library” (2021)
Screen size: about 48,000 compounds; about 13,000 (27%) showed an effect of 50% or more. The list shows a part of the results.

system: Wolbachia pipientis; experiment: Anti-Wolbachia Cell-Based Screen; assay type: functional; parameters: scale not given: in the data most compounds retested in dose-response had high values; conditions: 5 µM

| SMILES | Percent Effect [%] |
| --- | --- |
| Cc1nc(CN2CCC3(CCN(c4cnn(C)c4)C3=O)C2)cs1.O=C(O)C(F)(F)F (stereo unspecified) | 109 |
| CN1CCOC[C@H]1c1nc(-c2cccc(F)c2)c[nH]1 | 6.119 |
| CN(Cc1nc(C2CC2)no1)C(=O)c1cccc(CC2CCNCC2)c1 | -25.8 |
| Cc1cc(N2CCCN(CCc3ccccc3)CC2)ccn1 | 5.317 |
| CN(C)CC(=O)N1CCOC2(CCCN(c3ncccc3F)C2)C1.O=C(O)C(F)(F)F.O=C(O)C(F)(F)F (stereo unspecified) | 6.33 |
| Cc1nccn1-c1ccc(NC(=O)C2CCCN2Cc2c[nH]cn2)cc1 (stereo unspecified) | 1.287 |
| CC(C)Cc1cc(C(=O)NCC2CCCN(Cc3ccco3)C2)on1 (stereo unspecified) | 50.17 |
| O=C(Nc1nncs1)N(Cc1cccc(F)c1)C1CC1 | -1.833 |
| Cc1ccc(N2CCN(C(=O)C(O)c3cccc(Cl)c3)CC2=O)cc1 (stereo unspecified) | -0.06478 |
| CC(=O)N1CCN(c2nc(C(F)(F)F)nc3sc(C)c(C)c23)CC1 | 10.88 |
| Cc1cc(CCC(=O)N2CCOCC2)ccc1Br | 7.033 |
| CSc1ccc(-c2nc(CN3CCC(CN)C3)c(C)o2)cc1 (stereo unspecified) | -1.027 |
| CN(CCO)Cc1nnc(C2CCN(C(=O)C3CCOCC3)CC2)n1C | -7.962 |
| Cc1ccc(S(=O)(=O)NC(=O)COc2ccc(CC#N)cc2)s1 | -2.544 |
| Cc1noc(-c2cccnc2N2CCOC(C)(c3cnn(C)c3)C2)n1 (stereo unspecified) | -3.53 |
| CC(C)N(Cc1ccccc1)Cc1nnsc1Cl | 2.332 |
| O=C(N1CCCC1)N1CCN(Cc2cccnc2)c2ncccc2C1.O=C(O)C(F)(F)F.O=C(O)C(F)(F)F | 101.8 |
| N#Cc1ccccc1CC1CCCS(=O)(=O)C1 (stereo unspecified) | 23.18 |
| CCOCCn1nc(C2CCNCC2)n(Cc2ccccc2)c1=O | -5.43 |
| CCc1n[nH]c(C2CN(C(=O)c3cnns3)CCO2)n1 (stereo unspecified) | -10.08 |
| c1csc(-c2nc(CN3CCOC(Cn4cccn4)C3)cs2)c1 (stereo unspecified) | 96.48 |
| COCCN1CC(Nc2nc(C(C)C)nc3c2cnn3C)CC1=O (stereo unspecified) | 0.2406 |
| O=C(c1c[nH]nc1-c1cccc(F)c1)N1CCNC(c2ccccc2)C1 (stereo unspecified) | 39.59 |
| CCN(C(=O)CN1CCCC1c1ccc(OC)cc1)c1ccccc1C (stereo unspecified) | 3.108 |
| Cc1noc([C@@H]2C[C@H]3CN(Cc4ccc5c(c4)OCO5)C[C@H]3O2)n1.O=C(O)C(F)(F)F | -40.6 |
| O=C(c1cnccn1)N1CCN2C[C@H](OCc3ccccn3)C[C@H]2C1 | 1.808 |

| SMILES | Percent Effect [%] |
| --- | --- |
| CC(C)(C)NC(=O)C[C@@H]1CCNC[C@@H]1Cc1cc(C(C)(C)C)on1 | -4.858 |
| COCCNC(=O)NCc1cc(-c2cccs2)n(C2CCCC2)n1 | 108.7 |
| O=C1CC(c2ccncc2)c2c(c(C(=O)O)cn2-c2ccc(F)cc2)N1 (stereo unspecified) | 5.752 |
| CN(C)c1cc(C2CCCN(C(=O)c3noc4c3CCCC4)C2)ccn1 (stereo unspecified) | 145.2 |
| CC(C)c1nccn1-c1nccnc1C1CCCN1Cc1ccccc1 (stereo unspecified) | 124.1 |
| CC(C)(C)C1CCC(NCCN2CCOCC2)CC1 (stereo unspecified) | -13.34 |
| O=C(NCC(c1ccccc1)N1CCOCC1)Nc1cn[nH]c1 (stereo unspecified) | 127.8 |
| O=C1CCC2(CCCN(C(=O)Cc3cccs3)C2)N1 (stereo unspecified) | -20.18 |
| Clc1ccc(CN2CCCC(Cn3cncn3)C2)c2ncccc12 (stereo unspecified) | -4.031 |
| O=C1CCCN1CCCC(=O)N1CCCCC1c1ccc(F)cc1 (stereo unspecified) | -8.614 |
| Cc1ccc(C(=O)N2CCCN(Cc3cscn3)CC2)o1 | 108 |
| CNCC(=O)NC1CC(C)(C)Cc2nc(C(C)(C)C)ncc21 (stereo unspecified) | 107.2 |
| O=C(O)C(F)(F)F.O=C(c1cccnc1)N1CCCC2(CCN(c3ccsc3)C2=O)C1 (stereo unspecified) | 9.95 |
| O=C(O)C(c1ccc2c(c1)OCCO2)N1CCC(N2CCOCC2)CC1 (stereo unspecified) | 10.3 |
| Cc1cc(C(=O)NCC2SCCc3ccccc32)no1 (stereo unspecified) | 0.5755 |
| Cc1nnc(CN(C)CCOc2cccc(Cl)c2)o1 | 6.512 |
| Cc1cnn(Cc2cc(F)ccc2F)c1NC(=O)NC1CC1 | -2.224 |
| COc1ncc(C2(O)CCN(Cc3cc(F)ccc3F)CC2)c(OC)n1.Cl | 106.6 |
| CO[C@@H]1CCN(Cc2c(C)noc2C)[C@@H]2CN(Cc3ccco3)C[C@@H]21.O=C(O)C(F)(F)F.O=C(O)C(F)(F)F | 102.8 |
| O=C(C1CCCC1)N1CCC(C2CCN(Cc3ccc(Cl)cc3)C2)CC1 (stereo unspecified) | 14.43 |
| NC(=O)CN1CCCN(C(=O)c2ccn(-c3ccccc3)n2)CC1 | -8.836 |
| CNC(=O)[C@@H]1C[C@@H](NC(=O)Cc2cccs2)CN1C1CCOCC1 | 0.5082 |
| Cc1nonc1C1CCCN1C(=O)c1cc2n(n1)CCCN(C(C)C)C2 (stereo unspecified) | 4.032 |
| O=C(CC1COCCN1)NCCc1noc(-c2ccccc2)n1 (stereo unspecified) | -6.645 |
| Nc1c(N2CCCCC2)ncnc1N1CCOCC1 | 114.1 |
| Cc1noc([C@@H]2C[C@H](NC(=O)NC(C)C)CN2C)n1 | -7.021 |

| SMILES | Percent Effect [%] |
| --- | --- |
| O=C(NCc1ccc(CN2CCCC2)cc1)NC1(CO)CCCC1 | -3.44 |
| Cc1nc2c(c(C)c1CC(=O)Nc1ccnn1C(C)C)c(=O)[nH]n2C | -7.188 |
| Cc1noc(OCc2ccc(C#N)cc2)n1 | 3.288 |
| CN(C)CCN1CCCC12CCN(C(=O)c1ccco1)CC2.O=C(O)C(F)(F)F.O=C(O)C(F)(F)F | 96.22 |
| CCC(CNS(N)(=O)=O)Oc1ccccc1F (stereo unspecified) | -4.298 |
| Cn1ccnc1-c1cccc(NC(=O)NCCCN2CCOCC2)c1 | 9.655 |
| CCOCc1cnc2n1CCN(C(=O)c1ccoc1C)C2C (stereo unspecified) | 98.54 |
| CC[C@H]1N(Cc2ccco2)CCC[C@]12CCC(=O)N2C | 102.2 |
| O=S(=O)(C1CC1)N1CCC2(CC1)COC(COc1cccnc1)C2 (stereo unspecified) | -3.155 |
| COCCN1CCC(CNC(=O)C2(S(C)(=O)=O)CCCC2)CC1 | -5.804 |
| Cc1cc(C2CCC2)nc(N(C)CCc2ccccn2)n1 | 10.11 |
| Cc1ccc(C(=O)N2C[C@@H](NS(C)(=O)=O)[C@H](C(C)C)C2)cc1O | 5.531 |
| COc1ccccc1CN1CCCC(Cc2nccnc2N)C1 (stereo unspecified) | 104.1 |
| C=C(C)COc1ccccc1C(=O)NCCc1nncn1C | -0.8083 |
| Cc1cc(=O)c(C(=O)N2CCCCC2c2ccc(F)cc2)c[nH]1 (stereo unspecified) | -20.91 |
| Cc1occc1CNC(=O)C1CCCN1C(=O)C1CC1 (stereo unspecified) | -6.321 |
| COc1ccc(-c2cc(C3CCCCCN3S(=O)(=O)N(C)C)on2)cc1 (stereo unspecified) | -9.2 |
| Cc1ncsc1CCC(=O)N1CCN(CCn2cncn2)CC1 | -30.48 |
| N#Cc1ccc(NCc2cccnc2N2CCC(C(N)=O)CC2)cn1 | 11.59 |
| CC(=O)NCCCc1ncnn1-c1cccc(Cl)c1 | -6.102 |
| Cc1ccc(S(=O)(=O)NC[C@H]2OC[C@@H](NCc3ccccc3)[C@@H]2O)cc1 | -16.71 |
| CN(CCOc1cccc(S(C)(=O)=O)c1)c1ccccc1 | 88.15 |
| CNCCN1C(=O)CC[C@H]2CN(c3cnc4ccccc4n3)CC[C@H]21 | -7.782 |
| O=C(CCC1CCCCC1)NS(=O)(=O)CC1CC1 | -8.916 |
| CO[C@@H]1CN(c2ccccc2)S(=O)(=O)[C@@]12CCN(C(C)=O)C2 | 94.97 |
| CCN1CCC(CC(=O)N2CCn3cccc3C2c2cccnc2)CC1 (stereo unspecified) | -1.172 |

| SMILES | Percent Effect [%] |
| --- | --- |
| CN1CC2(CCCN(Cc3ccccc3OCC(=O)O)C2)OC1=O (stereo unspecified) | 0.6132 |
| O=C(O)c1ccn(-c2ccccc2NS(=O)(=O)c2ccccc2)n1 | 2.8 |
| CN(Cc1ncc[nH]1)S(=O)(=O)c1cccc(C(=O)N2CCOCC2)c1 | -7.295 |
| COCC(NC(=O)NCc1ccc(C)c(F)c1)c1ccco1 (stereo unspecified) | 5.842 |
| Nc1nc(CN2CCOC(Cn3cncn3)C2)nc2ccccc12 (stereo unspecified) | -0.7232 |
| O=C(CCN1CCSCC1c1ccccc1)N1CCOCC1 (stereo unspecified) | 2.279 |
| Cc1nc[nH]c1-c1nccn1CCN1CCCC1=O | 101.5 |
| COc1ccnc(N2CCCN(c3nc(C4CC4)ns3)CC2)n1 | 2.276 |
| Cc1ccc(CN(CCN(C)C)Cc2ncc[nH]2)s1 | -6.049 |
| Cc1ccc(Oc2ncccc2CNC2CCCCC2)cn1 | -2.321 |
| CCC(Nc1ccc(Oc2ccc(C#N)cc2OC)cc1)C(N)=O (stereo unspecified) | -15.11 |
| COc1ccc(CNCc2c(C)nc3sc(C)cn23)c(OC)c1OC | 49.47 |
| CO[C@@H]1CCN(Cc2nccs2)C[C@@H]1Cc1cccc(C)c1.O=C(O)C(F)(F)F | -16.54 |
| Cc1cccc(C(=O)N2C[C@@H](OCc3cccnc3)[C@H]3OCCC[C@@H]32)n1.O=C(O)C(F)(F)F.O=C(O)C(F)(F)F | 19.74 |
| Cc1cc2nc(C(C)C)cc(NCCc3cccn3C)n2n1 | 113.2 |
| Cc1nn(C)c(Cl)c1C1CCCN1C(=O)c1ccc2c(c1)COC2 (stereo unspecified) | 103.2 |
| CN(Cc1ccccn1)C(=O)Nc1cc(C(F)(F)F)c[nH]c1=O | 11.49 |
| CCc1ccc(O)c(C(=O)N2CCN(CC(=O)N3CCCCC3)CC2)c1 | -4.126 |
| Cc1ccc(CNS(=O)(=O)CC2=NC(=O)n3cccc3C2=O)cc1 | 16.21 |
| O=C(c1coc(CN2CCN(c3ccccc3F)CC2)n1)N1CCCC1 | -9.887 |
| Cc1nc(CCC(=O)NC2CCC2)cc(C2CCCNC2)n1 (stereo unspecified) | 108.9 |
| CCOCCCNc1nc(O)cc(C2CC(=O)N(C)C2)n1 (stereo unspecified) | -9.932 |
| CSc1ccc(CN2CCC(CCC(=O)Nc3ccccc3)CC2)cc1 | 8.024 |
